# Screening results as filed in PubChem BioAssay.
# NS1 inh: inhibitors of influenza NS1 protein function; AID 2326; Potency, µM (doses to about 46.1 µM), without a hit: at the top dose activity, positive = more growth; hit rate 0.4% among 270,000; calls by dose curve; further: potency means the concentration at half of the fitted maximal effect; actives are rising curves; nearly all actives have a fitted effect of over 50% in size
#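 OD600 was taken as the measure of yeast growth restored by compound in an NS1-expressing S. cerevisiae strain. Cells had been washed out of glucose medium and diluted 1:100 into galactose -URA medium, pH 6.0.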
# Pf growth 48h: P. falciparum growth inhibition at 48 hours (one generation) | P. falciparum luciferase growth in erythrocytes, 48 h | Potency, µM (doses to about 28.7 µM), without a hit: top-dose activity change, negative = inhibition, actives largely listed as inhibitors | hit rate 5.9% among 310,000; further: potency means the concentration at half of the fitted maximal effect; on the % scale 0 is the no-effect control and ±100 the full control effect
#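 First compound was added to culture medium, then infected red cells at 0.1% parasitemia and 2% hematocrit (final). After incubation at 37 C under 5% CO2, luciferase detection reagent was dispensed and light output recorded.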
# Shiga inhibitor: Shiga toxin inhibition. Vero cells, Shiga toxin protein synthesis inhibition reporter. inhibition, % at 38.7 µM. hit rate 9.2% among 290,000; in the data active means inhibition mostly above about 28%, no sharp cut-off; inactive means mostly below about 43%; further: 0% is about no effect
# FBPA Giardia inh: blocks Giardia fructose-bisphosphate aldolase activity; hit rate 0.71% among 290,000; AID 2451; Potency, µM (doses to about 59.6 µM), for inactives: top-dose activity, negative = inhibition, usual class: inhibitors; purified Giardia FBPA; further: potency means the concentration at half of the fitted maximal effect; on the % scale 0 is the no-effect control and ±100 the full control effect; nearly all actives have a fitted effect of over 55% in size
# Target sequence (A8B2U2 whole entry, looked up): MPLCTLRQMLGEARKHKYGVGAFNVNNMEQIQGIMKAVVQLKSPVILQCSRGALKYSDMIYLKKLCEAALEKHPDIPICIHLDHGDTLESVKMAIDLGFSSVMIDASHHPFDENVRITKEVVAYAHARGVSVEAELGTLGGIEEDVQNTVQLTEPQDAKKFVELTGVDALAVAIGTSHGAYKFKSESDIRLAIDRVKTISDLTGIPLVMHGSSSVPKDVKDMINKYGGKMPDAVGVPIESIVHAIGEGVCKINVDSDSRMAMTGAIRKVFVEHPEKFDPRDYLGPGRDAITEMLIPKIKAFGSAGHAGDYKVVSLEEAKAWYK
#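 40 nM FBPA preincubated 10 min at RT with compound (up to 57.5 uM final), then substrate plus GAPDH/TPI/NAD/arsenate coupling and diaphorase/resazurin added. Fluorescence read after 20 min at RT, 525/598 nm.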
# CHX counter: counter-screen hit for Shiga toxin inhibitors, cycloheximide; max response, %; hit rate 12% among 300,000; AID 2314; cell reporter, cycloheximide protein synthesis inhibition counterscreen; in the data active means max response mostly above about 13%, no sharp cut-off; inactive means mostly below about 14%; further: read at 38.3 µM for the half of the compounds with a filed dose; 0% is about no effect
# Pf growth 96h: inhibits malaria parasite growth, 96 h; P. falciparum luciferase reporter growth, 96 h; Potency, µM (top dose mostly 28.7 µM), without a hit: at the highest dose activity change, negative = inhibition, actives largely listed as inhibitors; hit rate 6.9% among 320,000; further: potency means the concentration at half of the fitted maximal effect; on the % scale 0 is the no-effect control and ±100 the full control effect
#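 P. falciparum expressing integrated firefly luciferase, in erythrocytes at 2% hematocrit, 0.05% parasitemia, incubated with compounds 96 h at 37 C, 5% CO2. Growth inhibition read as loss of luminescence; two-generation exposure targets delayed-death apicoplast inhibitors.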
# Starred values were filed as active, the others as inactive; ? = inconclusive; nt = not tested or not shown; ! = not confirmed by another sample. A selection: hits, their analogues and other compounds. The true share with any hit is near 21%. Unless noted, the call rests on the fitted dose curve; in most records, active means well fitted curve in the direction sought with a large enough effect; inconclusive means small, poorly fitted or top-dose-only effect, or another doubt; inactive means no such curve, though single readings can be large; an effect the other way counts as inactive or inconclusive.
SMILES,NS1 inh,Pf growth 48h,Shiga inhibitor,FBPA Giardia inh,CHX counter,Pf growth 96h
O=C(c1ccc2c3c(cccc13)CC2)C1CCCN(C(=O)c2ccc[n+]([O-])c2)C1 (stereo unspecified),-2%,-18%,-14,-5%,-2,?
CCOCCCn1c(SCC(=O)N2CCOCC2)nc2ccccc2c1=O,5%,10%,-14,2%,-2,?
COc1ccccc1OCC(=O)Nc1cc(Cl)ccc1N1CCCCC1,nt,10µM*,nt,nt,nt,?
O=C(c1csnn1)N1CCC[C@@]2(CCN(Cc3cc(C(F)(F)F)cc(C(F)(F)F)c3)C2)C1,nt,nt,nt,1%,nt,nt
O=C(Cn1c(=O)n(Cc2ccc(C(=O)NCc3ccc4c(c3)OCO4)cc2)c(=O)c2ccccc21)Nc1ccc(F)cc1F,nt,nt,-4,nt,2,nt
COc1ccc(CCNC(=O)c2cccs2)cc1,-18%,?,48*,-3%,32*,?
CCN(CC)c1ccc(C=C2C(=O)N(C)C(=S)N(C)C2=O)o1,6%,34%,15,-2%,-1,19%
COc1ccc(-c2csc3ncnc(N4CCN(CCO)CC4)c23)cc1,6%,-10%,-5,0%,-3,-28%
CCc1cccc(N=c2c([N+](=O)[O-])nn(-c3ccc4c(c3)OCCO4)n2O)c1,nt,46%,71*,-12%,11,50%
Cc1nc(N2CCN(c3ccccc3O)CC2)c2c(-c3ccccc3)csc2n1,8%,13µM*,-10,-11%,8,?
CCC1(C2=NCCN2)Cc2ccccc2O1 (stereo unspecified),-1%,5%,nt,4%,nt,7.6µM*!
CN(CC(=O)N1CCN(Cc2ccccc2)CC1)S(=O)(=O)c1ccc(F)cc1,-12%,4%,2,4%,1,12µM*
Cc1ccc(NC(=O)CC(=O)Nc2ccc(C)c(C)c2)cc1C,-7%,26%,-8,4%,-6,6%
O=C(CNS(=O)(=O)/C=C/c1ccccc1)OC1CCOC1=O (stereo unspecified),nt,7%,-13,6%,2,21%
Cc1ccc(Nc2nc3c(s2)CCC3)c(C)c1,9%,-13%,56*,-5%,32*,-52%
O=C(CCCn1nnnc1CN1CCOCC1)N1CCC(c2ccccc2Cl)C1 (stereo unspecified),-2%,?,3,nt,-2,5%
CN1CCN(CCCN2c3ccccc3Sc3ccc(C(F)(F)F)cc32)CC1,2%,10µM*,-16,-9%,-3,9.3µM*
COc1ccc(CCC(=O)N2CCN(S(=O)(=O)c3ccc4ccccc4c3)CC2)cc1,7%,-28%,-18,1%,-2,?
CC(=O)NC(CC(=O)NNC(=O)C(C)Oc1ccccc1F)c1ccccc1 (stereo unspecified),nt,-1%,nt,nt,nt,8%
CCOc1cc(/C=N/NC(=O)C(=O)NC)cc(Br)c1O,-9%,9%,-7,1%,8,?
CC(=O)c1ccc(NS(=O)(=O)c2cccc(C)c2)cc1,11%,41%,89*,19%,36*,nt
Cc1cc(Oc2ccc(=O)n(C)n2)nc(SCC(N)=O)n1,3%,8%,11,-3%,6,19%
CC(C)c1cc(C(=O)N/N=C/C=C/c2ccccc2)n[nH]1,-2%,10%,15,-2%,1,3%
Cc1cccc(Oc2nc(-c3ccccn3)nc3ccccc23)c1,-50%,1.9µM*,63*,7%,34*,2.6µM*
Nc1nonc1C(=O)NCCNCc1c(OCc2ccccc2F)ccc2ccccc12,1%,4.7µM*,-19,-6%,-5,nt
SMILES,NS1 inh,Pf growth 48h,Shiga inhibitor,FBPA Giardia inh,CHX counter,Pf growth 96h
CCS(=O)(=O)c1nc(S(=O)(=O)c2ccc(C)cc2)c(N2CCC(C)CC2)s1,-22%,?,2,nt,-1,-27%
CC1CCCN(Cc2nc(Cc3ccccc3Cl)no2)C1 (stereo unspecified),3%,32%,38*,3%,23*,?
c1coc(-c2nnc(-c3ccc4c(c3)OCO4)o2)c1,-24%,nt,52*,0%,22*,145%
O=Cc1cn(CC(O)Cn2cc(C=O)c3ccccc32)c2ccccc12,-6%,-4%,-18,-9%,2,?
O=C(CSc1n[nH]c(-c2ccccc2Cl)n1)NCc1cccc(C(=O)O)c1,3%,11%,10,1%,-2,?
COC(=O)Cc1c(C(=O)OC)nnn1-c1ccc(OC(F)(F)F)cc1,nt,21%,-3,0%,10,2%
